High-throughput results: PubChem BioAssay, National Center for Advancing Translational Sciences (NCATS)
GLP-1R inv ag – GLP-1 receptor (human) inverse agonism; HEK293 GLP-1R CRE-luciferase, luminescence, 24 h; GLP-1R form is constitutively active; Potency, µM (series often up to 38.3 µM), without a hit: at the top dose activity change, negative = inhibition, hits mostly inhibitors; P43220; actives 1.6% (n = 410,000); further: on the % scale 0 is the no-effect control and ±100 the full control effect; nearly all actives have a fitted effect of over 55% in size
Target sequence (P43220 whole entry, looked up): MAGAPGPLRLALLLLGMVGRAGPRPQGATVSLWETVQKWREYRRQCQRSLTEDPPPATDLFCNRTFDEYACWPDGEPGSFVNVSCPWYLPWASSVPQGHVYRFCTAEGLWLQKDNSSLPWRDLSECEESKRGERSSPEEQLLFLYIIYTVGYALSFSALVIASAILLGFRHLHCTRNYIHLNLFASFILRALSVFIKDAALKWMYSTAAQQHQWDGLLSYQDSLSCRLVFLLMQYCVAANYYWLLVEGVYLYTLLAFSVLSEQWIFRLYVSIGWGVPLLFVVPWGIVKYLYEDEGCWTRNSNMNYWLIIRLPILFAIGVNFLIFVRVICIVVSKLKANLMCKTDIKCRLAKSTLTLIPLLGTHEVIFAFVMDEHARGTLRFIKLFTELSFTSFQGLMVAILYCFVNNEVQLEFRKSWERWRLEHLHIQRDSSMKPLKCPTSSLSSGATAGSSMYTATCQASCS
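Seeding at 200 cells/uL, 12 h culture, 24 hr compound treatment, then luciferase reagent and a luminescence read; cells are HEK293 stably expressing a constitutively active GLP-1R plus cAMP-responsive luciferase.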
RORg inh – inhibitors of mouse ROR gamma transcriptional activity; actives 5.4% (n = 310,000); P51450; Potency, µM (titrated, usually from 53.6 µM), for the others: at the top dose activity change, negative = inhibition, actives largely listed as inhibitors; Drosophila S2 Gal4-RORgamma UAS-luciferase reporter, 20 h; further: on the % scale 0 is the no-effect control and ±100 the full control effect; nearly all actives have a fitted effect of over 60% in size
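Compounds are pin-transferred onto Drosophila Schneider cells expressing a copper-inducible Gal4–ROR gamma transactivation domain fusion. After 1 hr, copper sulfate is added to 700 uM final; luciferase is read 20 hr later.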
GLP1R cytotox – cytotoxic in the GLP-1 receptor inverse agonist counter-screen; HEK293 cAMP-luciferase reporter cells, luminescence, 24 h; Potency, µM (doses to about 38.3 µM), for inactives: top-dose activity change, negative = inhibition, actives largely listed as inhibitors; actives 0.13% (n = 410,000);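 further: loss of luciferase light is scored as toxicity; on the % scale 0 is the no-effect control and ±100 the full control effect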
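MLSMR compounds, 24 hr on cells at 37 deg C/5% CO2; luminescence after luciferase reagent (12 min RT). Inhibition counted as the undesired cytotoxic outcome.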
VP16 counter – inhibits Gal4-VP16 luciferase reporter, ROR gamma counter-screen. Drosophila S2 Gal4-VP16 UAS-luciferase, luminescence, 20 h. Potency, µM (titrated, usually from 53.6 µM), without a hit: top-dose activity, negative = inhibition, hits mostly inhibitors. actives 3.5% (n = 310,000). AID 2546;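 further: Gal4-VP16 expression switched on by copper sulfate through the metallothionein promoter; on the % scale 0 is the no-effect control and ±100 the full control effect; nearly all actives have a fitted effect of over 50% in size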
GLP-1R agonist – activates the human GLP-1 receptor | P43220 | HEK293 GLP-1R CRE-luciferase, luminescence, 4-6 h; cells express a hypersensitive GLP-1R form | Potency, µM (doses to about 45.6 µM), for inactives: at the top dose activation, hits mostly activators | actives 0.007% (n = 380,000); further: % of control where 0% means no effect
Starred values were filed as active, the others as inactive; u = inconclusive; x = no result given; [ ] = remark or other dose. The list is not random: actives were taken first. Their share in the collection is about 5.9%. The call rests on the fitted dose curve; in most records, active means well fitted curve in the direction sought with a large enough effect; inconclusive means small, poorly fitted or top-dose-only effect, or another doubt; inactive means no such curve, though single readings can be large; an effect the other way counts as inactive or inconclusive. Potency means the concentration at half of the fitted maximal effect.

SMILES | GLP-1R inv ag | RORg inh | GLP1R cytotox | VP16 counter | GLP-1R agonist
C=CCNC(=S)NNc1nc2c(c(=O)[nH]1)C1(CCCC1)Cc1ccccc1-2 | u | 2.8µM* | 7% | 3.2µM* | -4%
Cc1ccn(Cc2n[nH]c(=S)n2Cc2ccccc2)n1 | -14% | -40% | 3% | -10% | 11%
Cc1sc2ncn(CC(=O)Nc3ccc(C(C)C)cc3)c(=O)c2c1S(=O)(=O)N1CCN(c2ncccn2)CC1 | 20% | x | 2% | x | 0%
Cc1ccc(C2CC(c3ccc(Cl)cc3)=NNC2=O)cc1 (centres undefined) | u | u | 0% | 14µM* | 13%
CCn1c(=NC(=O)CSC(C)=O)sc2cc(F)ccc21 | -3% | u | 10% | 7% | -35%
COC(=O)c1c(SC)nc2ccccc2c1OCc1cccc(C)c1 | -29% | x | 1% | x | x
O=C(CC1CCCC1)Nc1nc2ccccc2[nH]1 | u | 8.9µM* | -15% | u | -3%
CC(C)(C)OC(=O)N/N=C/c1ccc(Br)cc1 | -30% | 26% | 8% | -1% | 0%
O=C(Nc1cc(C(F)(F)F)ccc1Cl)C(Sc1nnc(-c2cccs2)o1)c1ccccc1 (centres undefined) | 11% | 11µM* | 2% | u | -12%
O=C(OCn1ncc(Br)c(Br)c1=O)c1ccc(F)cc1 | u | u | u | 0.63µM* | -6%
O=C(CN1CCCCC1)Nc1nc(-c2ccc(Cl)cc2)cs1 | -6% | 0% | -20% | -25% | 2%
C=CC[N+]1([C@H]2C[C@H]3[C@@H]4CC[C@H]5C[C@H](OC(C)=O)[C@@H](N6CCCCC6)C[C@]5(C)[C@H]4CC[C@]3(C)[C@H]2OC(=O)CC)CCCCC1 | x | x | x | x | 5%
CCCCNC(=S)Nc1ccccc1Cc1ccccc1 | 11µM* | -2% | u | -4% | 7%
Cc1cc(F)ccc1S(=O)(=O)Nc1ccccc1C(=O)Nc1ccccc1-c1nc2ccccc2[nH]1 | 6.3µM* | -8%[10 µM] | u | u | -20%
COc1ccc(CN(C(=O)c2ccc(OCC(C)C)cc2)C2CCS(=O)(=O)C2)cc1 (centres undefined) | -13% | x | 6% | x | x
CC(c1n[nH]c(=S)n1-c1ccc(Cl)cc1)N(C)C (centres undefined) | 7% | 13µM* | 13%[1.53 µM] | -10% | 4%
O=C(CSc1nc2ccccc2n1Cc1ccccc1Cl)NCc1ccccc1 | u | x | -21% | x | x
CCOC(=O)N/N=C1/C[C@@H](O)[C@@H](O)[C@@H]2[C@@H]3C(=O)N(c4cccc(Oc5ccccc5)c4)C(=O)[C@H]3CC[C@H]12 | x | -5%[10 µM] | x | 1%[10 µM] | x
Cc1ccc(Cn2c(C(C)NC(=O)c3ccccc3)nc3ccccc32)cc1 (centres undefined) | u | x | -9% | x | x
C(/CCc1ccccc1)=N\Nc1nc2ccccc2[nH]1 | -21% | 11µM* | 5% | -26% | 3%
Cn1nc(-c2ccccn2)nc2c(=O)n(C)c(=O)nc1-2 | 3.2µM* | 0.45µM* | u | 0.56µM* | -8%
O=C(Nc1ccon1)c1ccc2c(c1)OCO2 | 0% | 19% | 6% | 7%[0.365 µM] | 1%
O=C(Nc1ccccc1N1CCOCC1)c1ccc([N+](=O)[O-])cc1 | 24% | -42% | 2% | 4% | -6%
O=C(C(O)c1ccccc1)N1CCN(S(=O)(=O)c2ccc(OC(F)(F)F)cc2)CC1 (centres undefined) | 11% | x | 1% | x | x
CCN(C(=O)c1ccc(C)c(Br)c1)c1ccccc1 | 10µM* | 34% | 1% | 4% | 10%
SMILES | GLP-1R inv ag | RORg inh | GLP1R cytotox | VP16 counter | GLP-1R agonist
O=c1[nH]c(N/N=C/c2ccccc2)nc2ccccc12 | 0% | -27% | 61% | u | 8%
O=C(CS(=O)(=O)c1cccc2nsnc12)N1CCN(c2cccc(C(F)(F)F)c2)CC1 | u | x | -13% | x | -8%
CN(CC(=O)Nc1cc(Cl)cc(Cl)c1)Cc1cccs1 | 13µM* | 17% | -5% | -22% | 15%
Cc1ccc(C(C)C)c(OCC(=O)Nc2ccc3c(c2)nc(CN2CCCC2)n3C)c1 | 10µM* | u | u | 3% | 11%
Cc1nc(C(=O)NNC(=O)c2cccc(Cl)c2)c(C(F)(F)F)o1 | 19% | 8.9µM* | 9% | -75% | 1%
COc1ccc(-c2coc3cc(OC)ccc3c2=O)cc1 | 30% | x | 8% | x | 6%
CCN1C(C)=C(C(=O)OC)C(c2ccccc2)N2C(=O)[C@](O)(C(=O)OC)CC(C#N)=C12 (some centres undefined) | x | -16%[10 µM] | x | 10%[10 µM] | x
CN(C)c1ccc(CNC(=O)CCn2c(=O)c3cccn3c3ccc(F)cc32)cc1 | 7% | x | 2% | x | x
O=C(CN1c2ccccc2Sc2ccccc21)N/N=C/c1ccc(Cl)cc1 | 3.2µM* | 28% | -22% | -1% | 3%
CCCN(CC(=O)Nc1ccccc1C)CC(=O)Nc1ccc(Br)cc1F | 10µM* | 33% | -23% | 5% | 12%
CCNC(=O)C/C(C)=N/NC(=O)C1CCCCC1 | 15% | 11µM* | 0% | u | 0%
CC(C)(C)C1(O)CC(C(F)(F)F)=NN1C(=O)CCCc1ccccc1 (centres undefined) | u | 14% | 9% | -16% | 5%
O=C(CNC(=S)NC(=O)c1ccc(Br)o1)c1ccccc1 | -14% | 13µM* | u | u | -4%
CCOC(=O)c1cccc(N2C(=O)C3C4C=CC(CC4)C3C2=O)c1 (centres undefined) | 3.2µM* | -1% | -6% | -2% | 4%
CC1=CC(=O)OC1Cc1ccc2ccccc2n1 (centres undefined) | x | u | x | 3% | x
O=[N+]([O-])c1ccc2nc(-c3ccc(Cl)cc3)n(OCc3ccccc3)c2c1 | 0% | 24% | -17% | u | 1%
COc1ccccc1N(C)S(=O)(=O)c1ccc(Cl)c(C(=O)NNC(=O)c2ccccc2O)c1 | 11µM* | -34% | -12% | u | -3%
CCc1ccc(S(=O)(=O)c2cn(Cc3ccccc3)c3cc(N4CCCC4)c(F)cc3c2=O)cc1 | 5% | x | 6% | x | x
COc1ccc(-c2cnnc(N/N=C/c3ccc(C)o3)n2)cc1 | 3% | 5µM* | 8% | -9% | 8%
O=C(NCCc1ccccc1)c1ccccc1F | u | u | 0% | u | 0%
O=C(CCCSc1nnc(-c2cccs2)n1CC1CCCO1)c1ccccc1 (centres undefined) | 7.9µM* | 2% | -15% | u | 0%
Cc1ccc(OCc2nc3ccccc3n2Cc2ccccc2Cl)cc1 | 13µM* | x | -3% | x | -5%
c1ccc(Nc2cc(-c3ccccc3)nc3ncnn23)cc1 | 2% | 16µM* | -9% | u | -1%
COc1ccc(S(=O)(=O)NCc2cccnc2)cc1Br | -6% | u | -10% | 11µM* | -1%
Cc1ccc(NC(=O)c2oc3c(c2C)-c2[nH]ncc2CC3)c(Cl)c1 | 40% | x | 1% | x | x
COc1ccc(Nc2cc(C)c3c(O)cccc3n2)cc1 | 13µM* | 1% | -26% | -14% | 1%
